This is part of a sample that, as a whole, favours compounds with a hit. Of some 83,000 tested, about 20% had one in any assay.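 48-hour exposure, single concentration, 96-well plates; percent growth endpoint where 0 means no net growth. Active: below 10.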 A number with no mark means an inactive call. Active and inactive are the calls of the source.
Legend:
Experiment in all cases: NCI-60 one-dose screen, 48 h (100 = growth as untreated, 0 = no growth, -100 = all killed)
Conditions in all cases: 10 µM unless noted
NCI-H23 lung = tested on: NCI-H23 lung
NCI-H226 lung = tested on: NCI-H226 lung
NCI-H322M lung = tested on: NCI-H322M lung
HOP-62 NSCLC = tested on: HOP-62 NSCLC
NCI-H460 lung = tested on: NCI-H460 lung
HOP-92 NSCLC = tested on: HOP-92 NSCLC
A549/ATCC NSCLC = tested on: A549/ATCC NSCLC
786-0 renal = tested on: 786-0 renal
COLO 205 colon = tested on: COLO 205 colon
DU-145 prostate = tested on: DU-145 prostate
K-562 leukemia = tested on: K-562 leukemia
MALME-3M melanoma = tested on: MALME-3M melanoma
MDA-MB-231 breast = tested on: MDA-MB-231 breast
RXF 393 renal = tested on: RXF 393 renal
SF-268 CNS = tested on: SF-268 CNS
SF-295 CNS = tested on: SF-295 CNS
SF-539 CNS = tested on: SF-539 CNS
UACC-257 melanoma = tested on: UACC-257 melanoma
M14 melanoma = tested on: M14 melanoma

Structure (SMILES) | growth (NCI-H23 lung) | growth (NCI-H226 lung) | growth (NCI-H322M lung) | growth (HOP-62 NSCLC) | growth (NCI-H460 lung) | growth (HOP-92 NSCLC) | growth (A549/ATCC NSCLC) | growth (786-0 renal) | growth (COLO 205 colon) | growth (DU-145 prostate) | growth (K-562 leukemia) | growth (MALME-3M melanoma) | growth (MDA-MB-231 breast) | growth (RXF 393 renal) | growth (SF-268 CNS) | growth (SF-295 CNS) | growth (SF-539 CNS) | growth (UACC-257 melanoma) | growth (M14 melanoma)
CCn1c2ccccc2c2cc(C(=O)c3ccc(C)c4ccccc34)ccc21 | 5.37% (active) | 32.8% | 28.1% | 9.22% (active) | 10.6% | 40.6% | 6.07% (active) | 17.6% | -16.3% (active) | 17.9% | 4.51% (active) | 74.4% | 26.4% | 15% | 19.8% | 11.6% | -5.79% (active) | 36.9% | 2.37% (active)
C=CCn1cc(C=C2C(=O)N(C)C(=O)N(C)C2=O)c2ccccc21 | 84.4% | -47.6% (active) | 87.8% | 97% | 56% | 91.2% | 107% | 101% | 116% | 108% | 108% | 97.4% | 88.4% | 89.9% | 97.8% | 66.4% | 102% | 94.4% | 88.9%
COC(=O)[C@H](Cc1ccccc1)NNC(=O)c1csc([C@@H](C[C@H](C(C)C)N(C)C(=O)[C@@H](NC(=O)[C@H]2CCCCN2C)C2CC2)OC(C)=O)n1 | 29.2% | 36.5% | 46.7% | 8.12% (active) | 3.02% (active) | 3.84% (active) | 15.3% | 11.9% | -60.3% (active) | 6.55% (active) | 1.75% (active) | 71% | 3.27% (active) | 76.4% | 22.5% | -5.26% (active) | -15.4% (active) | 58% | 2.43% (active)
Cc1c2cc(Cl)c3ccccc3c2c[n+]2ccccc12 | 47.8% | 43.5% | 31.3% | 12.3% | 55.7% | 75.4% | 40.5% | 16.1% | 56.1% | 78.3% |  | -16.2% (active) | 82.5% |  | -36.3% (active) | 18.3% | 26.3% |  | 47.5%
O=C1C2CC=CCC2C(=O)N1SC(Cl)(Cl)Cl (stereo not given) | 96.7% | 106% | 125% | 95.9% | 103% | 64.7% | 108% | 97.7% | 87.5% | 109% | 45.1% | 81.8% | 103% | 63.6% | 104% | 134% | 91.3% | 105% | 92.1%
COc1cc([N+](=O)[O-])c2nc(C)ccc2c1[N+](=O)[O-] | 105% | 104% | 139% | 132% | 115% | 96.3% | 107% | 105% | 77.6% | 84.9% |  | 88% | 94.4% | 88.2% | 98% | 132% | 118% | 101% | 92.5%
O=P(N1CC1)(N1CC1)N1CCc2ccccc21 | 103% | 105% | 108% | 105% | 63.3% | 115% | 101% | 106% | 117% | 112% |  | 109% | 104% | 109% | 103% |  | 105% | 110% | 104%
Cn1cc(C2=C(c3cn(C4CCN(Cc5ccccn5)CC4)c4ccccc34)C(=O)NC2=O)c2ccccc21 | 53.6% | 93.5% | 37.2% | 68% | 74.9% | 69.8% | 50.8% | 79.7% | 6.03% (active) | 70% | 91.3% | -3.24% (active) | 79.8% | 90.9% | 82.8% | 97.1% | 89.6% | -0.885% (active) | 16.5%
C[C@@]1(CCCCCCCCCc2ccc(O)cc2)C[C@]2(C)OC(=O)C[C@@H]2OO1 | 99.4% | 102% | 105% | 104% | 108% | 82.7% | 99.4% | 80.2% | 124% | 130% | 70% | 105% | 105% | 120% | 123% | 91.9% | 139% | 102% | 99.8%
